Six molecules from PubChem BioAssay (EPA / NIEHS) can be followed below.

Records with an inconclusive call do not appear. Where a structure was tested more than once in an assay, its records may differ in their call. The source made the active and inactive calls. The calls were made as follows, unless noted: active = hit-call score of the fitted dose curve at least 0.9, where 1 is the maximum; inconclusive = response in the unintended direction; inactive = score below 0.9.

Assay [1] deals with Aryl hydrocarbon receptor (Homo sapiens) (UniProt P35869). Briefly: ATG_Ahr_CIS: Attagene CIS-FACTORIAL HepG2 Assay for human Aryl Hydrocarbon Receptor (Ahr) (AID 2282930; active = hit-call score of the fitted dose curve at least 0.9, where 1 is the maximum; inactive = score below 0.9). The following applies: HepG2 AhR cis-factorial reporter transcription; actives raise or lower the signal. The procedure, abridged:
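Endogenous factor activity is tracked through cis-promoter reporter units transfected into HepG2 cells. Transcript levels at 24 h are read by fluorescent RT-PCR and capillary electrophoresis, with activity in either direction scored relative to DMSO.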

Assay [2] can be described thus: ATG_M_19_TRANS: Attagene TRANS-FACTORIAL HepG2 Assay for M19 Transcription Factor (Internal Marker) (AID 2282974). The following applies: HepG2 Attagene TRANS-FACTORIAL M19 internal marker reporter. An outline of the steps: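 Cells: human HepG2, transiently transfected with multiplexed reporter transcription units. Exposure: 24 h. Detection: RT-PCR of reporter mRNA with capillary electrophoresis. Analysis: gain-of-signal vs DMSO.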

Assay [3] can be described thus: ATG_GAL4_TRANS: Attagene TRANS-FACTORIAL HepG2 Assay for GAL4 (Internal Marker) (AID 2282976). Particulars: HepG2 Attagene TRANS GAL4 internal marker reporter. An outline of the steps: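 Background-control readout: GAL4-UAS reporter transcript in transiently transfected HepG2 cells after 24 h compound exposure. Measured by RT-PCR, 6-FAM primer extension, HpaI digest and capillary electrophoresis; gain-of-signal fit versus DMSO.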

Assay [4] has as its target Oxysterols receptor LXR-alpha (Homo sapiens) (UniProt Q13133). Put plainly: ATG_LXRa_TRANS: Attagene TRANS-FACTORIAL HepG2 Assay for human Liver X Receptor alpha (LXRa) (AID 2282980). The following applies: HepG2 Attagene TRANS reporter, LXRa transactivation. The procedure, abridged: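 HepG2 cells transiently transfected with GAL4-UAS reporter units for chimeric NR-Gal4 proteins, exposed to chemicals for 24 h. Reporter mRNA quantified by RT-PCR and capillary electrophoresis; gain of signal fitted relative to DMSO.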

Assay [5] deals with human Peroxisome Proliferator-activated Receptor delta (PPARd), PPARD (gene 5467) (UniProt Q03181). Put plainly: ATG_PPARd_TRANS: Attagene TRANS-FACTORIAL HepG2 Assay for human Peroxisome Proliferator-activated Receptor delta (PPARd) (AID 2283002). The procedure, abridged: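 Fluorescence from capillary electrophoresis of labelled RT-PCR reporter fragments gives the signal; DMSO sets baseline. Cells: HepG2 transiently carrying GAL4-UAS reporter units plus chimeric nuclear receptor-Gal4 proteins, exposed to chemicals for 24 h.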
Chain of human Peroxisome Proliferator-activated Receptor delta (PPARd), PPARD (gene 5467) (Q03181 whole entry, looked up, the tested form may be a part): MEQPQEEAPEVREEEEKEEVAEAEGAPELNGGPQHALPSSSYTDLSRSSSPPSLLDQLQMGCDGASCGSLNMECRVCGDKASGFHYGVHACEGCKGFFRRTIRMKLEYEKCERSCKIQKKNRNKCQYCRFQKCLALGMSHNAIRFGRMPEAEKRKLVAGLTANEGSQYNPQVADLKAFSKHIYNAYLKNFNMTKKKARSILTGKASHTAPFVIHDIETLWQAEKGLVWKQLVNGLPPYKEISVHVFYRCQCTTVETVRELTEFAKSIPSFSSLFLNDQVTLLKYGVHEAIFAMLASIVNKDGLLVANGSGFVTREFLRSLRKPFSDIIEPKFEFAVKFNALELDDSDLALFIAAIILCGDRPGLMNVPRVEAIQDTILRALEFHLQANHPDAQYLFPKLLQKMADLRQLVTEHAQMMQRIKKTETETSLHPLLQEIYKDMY

Assay [6] deals with Peroxisome proliferator-activated receptor gamma (Homo sapiens) (UniProt P37231). Put plainly: ATG_PPARg_TRANS: Attagene TRANS-FACTORIAL HepG2 Assay for human Peroxisome Proliferator-activated Receptor-gamma (PPARg) (AID 2283007). The procedure, abridged:
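A TRANS-format multiplexed reporter assay measures activity of an exogenous chimeric NR-Gal4 protein in HepG2 cells. After 24 h of chemical exposure, reporter transcripts are amplified, fluorescently labelled and sized by capillary electrophoresis, with gain of signal scored against DMSO.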

The nature of assay [7]: TOX21_p53_BLA_p4_viability: Viability Assessment in the Tox21 HCT-116 p53 Agonism Beta-lactamase Assay, Phase 4 (AID 2283597).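 Also: hits lower the luminescence signal meaning cytotoxicity.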 An outline of the steps: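 HCT-116 p53-bla cells, 4000/well, dosed after 5 h attachment and incubated 16 h at 37 °C, 5% CO2. Viability from CellTiter-Glo ATP luminescence after 30 min at room temperature, taken after the beta-lactamase read; loss of signal indicates cytotoxicity.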

Assay [8] in a line: CCTE_Harrill_HTTr_Viability_MCF7: CCTE's 6-hour Cell Viability Assessment for the High-Throughput Transcriptomics (HTTr) Platform, in MCF-7 cells cultured in DMEM + 10% fetal bovine serum, Harrill Lab (AID 2284010; active = hit-call score of the fitted dose curve at least 0.9, where 1 is the maximum; inactive = score below 0.9). An outline of the steps:
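MCF-7 cells in DMEM + 10% FBS, 384-well, exposed 6 h to an eight-point dilution series. Membrane integrity scored by high-content imaging of propidium iodide exclusion; bidirectional fit versus DMSO.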

Assay [9] can be described thus: CCTE_Harrill_HTTr_Apoptosis_MCF7: CCTE's 6-hour Apoptosis Assessment for the High-Throughput Transcriptomics (HTTr) Platform, in MCF-7 cells cultured in DMEM + 10% fetal bovine serum, Harrill Lab (AID 2284011; active = hit-call score of the fitted dose curve at least 0.9, where 1 is the maximum; inactive = score below 0.9). The procedure, abridged:
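MCF-7 cells in DMEM + 10% FBS exposed 6 h to chemicals over an eight-point dilution series. Caspase-3/7 activation imaged by high-content CellEvent Green staining; fitted bidirectionally versus DMSO.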

Assay [10] addresses Nuclear receptor subfamily 1 group I member 3 (Homo sapiens) (UniProt Q14994). Briefly: ATG_CAR_TRANS: Attagene TRANS-FACTORIAL HepG2 Assay for human Constitutive Androstane Receptor (CAR) (AID 2282969).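 Also: activators raise reporter mRNA above DMSO so AC50 marks induction.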 The following applies: HepG2 Attagene TRANS-FACTORIAL CAR reporter. An outline of the steps:
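HepG2 cells transiently transfected with GAL4-UAS reporter units; TRANS format reads activity of exogenous chimeric NR-Gal4 protein. After 24 h dosing, reporter mRNA quantified by RT-PCR, 6-FAM labelling and capillary electrophoresis; gain of signal fitted against DMSO.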

Assay [11] has as its target human RAR-related Orphan Receptor gamma (RORg), RORC (gene 6097) (UniProt P51449). Briefly: ATG_RORg_TRANS: Attagene TRANS-FACTORIAL HepG2 Assay for human RAR-related Orphan Receptor gamma (RORg) (AID 2283011). An outline of the steps: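 HepG2 cells transiently transfected with GAL4-UAS reporter units and chimeric RORg-Gal4 construct; after 24 h chemical exposure, reporter mRNA measured by RT-PCR with fluorescent capillary electrophoresis, gain of signal fitted against DMSO.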

Assay [12] concerns the target human Thyroid Receptor alpha (THRa1), THRA (gene 7067) (UniProt P10827). Briefly: ATG_THRa1_TRANS: Attagene TRANS-FACTORIAL HepG2 Assay for human Thyroid Receptor alpha (THRa1) (AID 2283014). The procedure, abridged:
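HepG2 cells transiently transfected with chimeric NR-Gal4 and GAL4-UAS reporter units, dosed 24 h. Reporter mRNA quantified by RT-PCR, fluorescent labeling, HpaI digestion and capillary electrophoresis; gain-of-signal fit versus DMSO.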

Assay [13] is described as follows: ACEA_ER_AUC_viability: ACEA Biosciences xCELLigence Real-Time Cell Analysis on Estrogen Receptor Agonism for Viability (AID 2283782).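 Also: continuous compound exposure with impedance area under curve over 80 h; hit means loss of impedance signal meaning reduced cell growth or viability.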 An outline of the steps:
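T47D cells preconditioned in phenol red-free RPMI with charcoal-stripped FBS, then dosed with 8-point 1:4 series from 100 uM (up to 0.5% DMSO). Impedance monitored up to ~80 h; area-under-curve loss versus DMSO taken as viability.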

In assay [14] the target is Retinoic acid receptor alpha (Homo sapiens) (UniProt P10276). Briefly: ATG_DR5_RAR_CIS: Attagene CIS-FACTORIAL HepG2 Assay for human Retinoic Acid Receptor Alpha (RARE), DR5 submotif (AID 2282934; active = hit-call score of the fitted dose curve at least 0.9, where 1 is the maximum; inactive = score below 0.9). The following applies: HepG2 Attagene cis-factorial RARE DR5 reporter, mRNA; actives raise or lower the signal. The procedure, abridged:
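After 24 h of chemical exposure, transiently transfected HepG2 cells were lysed for total RNA; the DR5-regulated reporter transcript was quantified via RT-PCR and capillary electrophoresis, with activity fitted bidirectionally against DMSO.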

Assay [15] has as its target human RAR-related Orphan Receptor beta (RORb), RORB (gene 6096) (UniProt Q92753). Briefly: ATG_RORb_TRANS: Attagene TRANS-FACTORIAL HepG2 Assay for human RAR-related Orphan Receptor beta (RORb) (AID 2283010). An outline of the steps: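 HepG2 cells transiently transfected with GAL4-UAS reporter units expressing chimeric NR-Gal4 protein; reporter mRNA measured 24 h after dosing by RT-PCR, 6-FAM labelling and capillary electrophoresis. Gain-of-signal fitted relative to DMSO baseline.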

For assay [16], the target named is Oxysterols receptor LXR-beta (Homo sapiens) (UniProt P55055). Put plainly: ATG_LXRb_TRANS: Attagene TRANS-FACTORIAL HepG2 Assay for human Liver X Receptor beta (LXRb) (AID 2282981). Particulars: HepG2 Attagene TRANS GAL4-LXRb reporter, mRNA. The procedure, abridged:
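HepG2 cells transiently transfected with GAL4-UAS reporter units for chimeric NR-Gal4 proteins, dosed for 24 h. Reporter transcripts measured by RT-PCR and capillary electrophoresis; gain-of-signal fitting relative to DMSO.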

A short description of assay [17]: ATG_M_32_TRANS: Attagene TRANS-FACTORIAL HepG2 Assay for M32 Transcription Factor (Internal Marker) (AID 2282984). The following applies: HepG2 Attagene TRANS M32 internal marker reporter. An outline of the steps:
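HepG2 cells transiently transfected with GAL4-UAS reporter units, dosed for 24 hours. Reporter mRNA quantified by RT-PCR, 6-FAM labelling, HpaI digestion and capillary electrophoresis; internal-marker signal fitted upward relative to DMSO.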

The target in assay [18] is Nuclear receptor subfamily 4 group A member 2 (Homo sapiens) (UniProt P43354). Put plainly: ATG_NURR1_TRANS: Attagene TRANS-FACTORIAL HepG2 Assay for human Nuclear Receptor Related Protein 1 (NURR1) (AID 2282985). The following applies: HepG2 Attagene TRANS reporter, mRNA readout. An outline of the steps:
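HepG2 cells transiently transfected with NURR1-Gal4 chimera and GAL4-UAS reporter units; after 24 hr compound exposure, reporter mRNA quantified by RT-PCR and capillary electrophoresis; gain of signal fitted against DMSO.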

For assay [19], the target named is Retinoic acid receptor RXR-alpha (Homo sapiens) (UniProt P19793). Put plainly: ATG_RXRa_TRANS: Attagene TRANS-FACTORIAL HepG2 Assay for human Retinoid X Receptor alpha (RXRa) (AID 2283012). The procedure, abridged:
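HepG2 cells transiently transfected with GAL4-UAS reporter units and chimeric RXRa-Gal4 protein, treated 24 h. Reporter mRNA measured by RT-PCR, fluorescent labelling, HpaI digestion and capillary electrophoresis. Induction fitted against DMSO.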

Assay [20] has as its target Estrogen-related receptor gamma (Homo sapiens) (UniProt P62508). Briefly: ATG_ERRg_TRANS: Attagene TRANS-FACTORIAL HepG2 Assay for human Estrogen-Related Receptor gamma (ERRg) (AID 2282977).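 Also: hits increase reporter signal over DMSO so potencies reflect activators.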 Particulars: HepG2 Attagene TRANS reporter, ERRg transactivation. The procedure, abridged: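 HepG2 cells transiently transfected with multiplexed GAL4-UAS reporter units driven by chimeric NR-Gal4 proteins; 24 h exposure. Reporter mRNA quantified by RT-PCR, fluorescent labelling, HpaI digestion and capillary electrophoresis; gain of signal vs DMSO.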

Chain of human RAR-related Orphan Receptor gamma (RORg), RORC (gene 6097) (P51449 whole entry, looked up, the tested form may be a part): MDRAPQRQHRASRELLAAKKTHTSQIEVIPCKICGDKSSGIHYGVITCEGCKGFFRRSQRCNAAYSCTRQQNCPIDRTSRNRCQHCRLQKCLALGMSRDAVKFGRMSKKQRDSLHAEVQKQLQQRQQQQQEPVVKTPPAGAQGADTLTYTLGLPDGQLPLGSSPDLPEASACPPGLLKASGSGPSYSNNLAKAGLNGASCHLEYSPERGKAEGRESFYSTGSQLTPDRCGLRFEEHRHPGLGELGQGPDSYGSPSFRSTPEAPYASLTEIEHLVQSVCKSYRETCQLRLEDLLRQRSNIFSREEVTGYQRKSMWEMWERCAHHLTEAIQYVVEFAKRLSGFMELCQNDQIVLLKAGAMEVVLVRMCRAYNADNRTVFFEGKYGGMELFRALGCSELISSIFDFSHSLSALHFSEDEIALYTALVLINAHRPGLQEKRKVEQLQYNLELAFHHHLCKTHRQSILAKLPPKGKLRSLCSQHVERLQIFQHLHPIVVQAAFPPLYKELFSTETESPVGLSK
Chain of human RAR-related Orphan Receptor beta (RORb), RORB (gene 6096) (Q92753 whole entry, looked up, the tested form may be a part): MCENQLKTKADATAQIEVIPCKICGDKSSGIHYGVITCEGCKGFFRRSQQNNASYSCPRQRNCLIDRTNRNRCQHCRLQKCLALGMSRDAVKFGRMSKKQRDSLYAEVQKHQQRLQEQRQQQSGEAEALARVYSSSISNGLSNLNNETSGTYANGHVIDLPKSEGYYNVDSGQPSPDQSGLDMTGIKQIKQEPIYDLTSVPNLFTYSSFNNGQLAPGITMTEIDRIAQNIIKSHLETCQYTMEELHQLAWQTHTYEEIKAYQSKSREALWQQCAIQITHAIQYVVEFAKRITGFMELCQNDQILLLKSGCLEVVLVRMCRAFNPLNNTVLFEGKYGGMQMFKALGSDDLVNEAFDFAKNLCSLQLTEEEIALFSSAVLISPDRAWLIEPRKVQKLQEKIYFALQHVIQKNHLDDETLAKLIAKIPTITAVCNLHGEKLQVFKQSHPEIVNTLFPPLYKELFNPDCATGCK
Chain of Peroxisome proliferator-activated receptor gamma (Homo sapiens) (P37231 whole entry, looked up, the tested form may be a part): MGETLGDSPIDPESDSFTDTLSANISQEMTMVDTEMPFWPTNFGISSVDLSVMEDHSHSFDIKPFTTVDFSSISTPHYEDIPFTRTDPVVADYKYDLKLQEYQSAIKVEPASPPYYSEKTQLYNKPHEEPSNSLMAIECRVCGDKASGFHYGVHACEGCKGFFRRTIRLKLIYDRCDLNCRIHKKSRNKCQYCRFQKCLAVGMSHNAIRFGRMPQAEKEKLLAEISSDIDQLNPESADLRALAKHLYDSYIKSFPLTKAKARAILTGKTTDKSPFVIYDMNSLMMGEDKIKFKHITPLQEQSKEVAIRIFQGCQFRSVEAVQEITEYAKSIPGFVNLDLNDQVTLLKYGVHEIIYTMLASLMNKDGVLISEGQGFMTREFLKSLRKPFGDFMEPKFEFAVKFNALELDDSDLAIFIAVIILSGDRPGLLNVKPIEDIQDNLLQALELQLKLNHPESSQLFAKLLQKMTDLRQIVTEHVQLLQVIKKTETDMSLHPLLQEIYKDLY
Chain of Aryl hydrocarbon receptor (Homo sapiens) (P35869 whole entry, looked up): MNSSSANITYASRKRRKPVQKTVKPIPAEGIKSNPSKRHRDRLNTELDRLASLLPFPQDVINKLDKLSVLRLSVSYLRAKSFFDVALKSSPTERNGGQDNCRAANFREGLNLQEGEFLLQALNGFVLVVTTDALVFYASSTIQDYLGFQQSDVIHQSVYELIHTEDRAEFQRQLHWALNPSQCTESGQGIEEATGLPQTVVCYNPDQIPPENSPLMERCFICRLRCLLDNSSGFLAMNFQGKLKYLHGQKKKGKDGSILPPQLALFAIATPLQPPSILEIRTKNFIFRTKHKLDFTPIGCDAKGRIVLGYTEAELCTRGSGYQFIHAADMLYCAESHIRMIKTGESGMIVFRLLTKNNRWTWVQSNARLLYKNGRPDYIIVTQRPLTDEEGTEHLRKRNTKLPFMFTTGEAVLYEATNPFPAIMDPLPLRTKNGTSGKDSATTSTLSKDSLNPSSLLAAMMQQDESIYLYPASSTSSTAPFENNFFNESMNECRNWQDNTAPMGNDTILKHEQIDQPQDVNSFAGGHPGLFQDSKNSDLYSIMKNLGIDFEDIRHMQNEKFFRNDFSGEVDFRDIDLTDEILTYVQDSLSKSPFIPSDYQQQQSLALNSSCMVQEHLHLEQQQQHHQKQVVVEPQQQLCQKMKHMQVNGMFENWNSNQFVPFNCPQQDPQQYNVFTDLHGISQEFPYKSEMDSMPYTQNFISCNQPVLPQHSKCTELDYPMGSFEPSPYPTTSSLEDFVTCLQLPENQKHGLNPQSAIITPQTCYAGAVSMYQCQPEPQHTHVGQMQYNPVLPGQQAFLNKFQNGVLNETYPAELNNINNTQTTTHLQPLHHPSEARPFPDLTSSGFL
Chain of human Thyroid Receptor alpha (THRa1), THRA (gene 7067) (P10827 whole entry, looked up, the tested form may be a part): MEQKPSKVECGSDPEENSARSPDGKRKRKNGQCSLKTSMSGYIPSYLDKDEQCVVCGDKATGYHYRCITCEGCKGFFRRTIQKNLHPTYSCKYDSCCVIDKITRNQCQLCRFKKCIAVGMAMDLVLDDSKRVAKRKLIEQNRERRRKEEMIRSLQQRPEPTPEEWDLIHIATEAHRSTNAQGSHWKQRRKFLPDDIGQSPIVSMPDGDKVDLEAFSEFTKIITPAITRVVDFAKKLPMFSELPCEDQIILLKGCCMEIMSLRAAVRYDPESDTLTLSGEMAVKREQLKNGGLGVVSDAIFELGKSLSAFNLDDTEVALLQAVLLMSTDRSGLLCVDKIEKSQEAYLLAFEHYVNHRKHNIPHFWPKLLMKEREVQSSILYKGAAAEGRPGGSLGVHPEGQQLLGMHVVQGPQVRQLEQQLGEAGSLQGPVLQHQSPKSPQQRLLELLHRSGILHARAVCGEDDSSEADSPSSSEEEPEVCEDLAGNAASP
Chain of Oxysterols receptor LXR-alpha (Homo sapiens) (Q13133 whole entry, looked up, the tested form may be a part): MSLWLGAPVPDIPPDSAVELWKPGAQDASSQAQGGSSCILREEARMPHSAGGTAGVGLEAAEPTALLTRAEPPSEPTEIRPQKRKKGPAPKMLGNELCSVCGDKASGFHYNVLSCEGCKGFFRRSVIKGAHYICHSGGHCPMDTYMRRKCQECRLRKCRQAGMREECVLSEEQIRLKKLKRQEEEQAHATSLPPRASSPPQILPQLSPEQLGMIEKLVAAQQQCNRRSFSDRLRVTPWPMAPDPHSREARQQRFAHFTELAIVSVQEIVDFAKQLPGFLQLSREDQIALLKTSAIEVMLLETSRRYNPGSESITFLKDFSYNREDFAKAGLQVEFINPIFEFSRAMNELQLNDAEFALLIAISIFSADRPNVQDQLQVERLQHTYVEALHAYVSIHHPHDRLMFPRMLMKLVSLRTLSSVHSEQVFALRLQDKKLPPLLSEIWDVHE
Chain of Retinoic acid receptor RXR-alpha (Homo sapiens) (P19793 whole entry, looked up, the tested form may be a part): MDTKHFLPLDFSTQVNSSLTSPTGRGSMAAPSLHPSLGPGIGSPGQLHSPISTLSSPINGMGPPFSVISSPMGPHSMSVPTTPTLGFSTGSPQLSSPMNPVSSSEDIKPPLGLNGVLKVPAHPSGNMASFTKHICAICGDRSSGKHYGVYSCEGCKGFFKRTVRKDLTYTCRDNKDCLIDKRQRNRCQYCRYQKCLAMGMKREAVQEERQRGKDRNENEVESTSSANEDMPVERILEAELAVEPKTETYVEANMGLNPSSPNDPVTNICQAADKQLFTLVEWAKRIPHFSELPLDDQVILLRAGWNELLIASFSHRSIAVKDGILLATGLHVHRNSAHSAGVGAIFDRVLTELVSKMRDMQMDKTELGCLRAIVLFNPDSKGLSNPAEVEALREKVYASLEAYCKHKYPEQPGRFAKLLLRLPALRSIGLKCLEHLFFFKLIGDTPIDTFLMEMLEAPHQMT
Chain of Nuclear receptor subfamily 1 group I member 3 (Homo sapiens) (Q14994 whole entry, looked up, the tested form may be a part): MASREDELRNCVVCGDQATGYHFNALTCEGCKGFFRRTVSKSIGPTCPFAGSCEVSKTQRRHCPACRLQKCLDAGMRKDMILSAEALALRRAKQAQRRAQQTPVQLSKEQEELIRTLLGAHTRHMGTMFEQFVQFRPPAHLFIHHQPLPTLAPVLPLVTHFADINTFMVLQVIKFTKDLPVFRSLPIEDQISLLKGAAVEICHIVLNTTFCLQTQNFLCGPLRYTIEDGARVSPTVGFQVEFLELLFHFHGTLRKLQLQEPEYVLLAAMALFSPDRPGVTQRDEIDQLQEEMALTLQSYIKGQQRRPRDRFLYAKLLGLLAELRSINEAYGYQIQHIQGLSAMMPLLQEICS
Chain of Oxysterols receptor LXR-beta (Homo sapiens) (P55055 whole entry, looked up, the tested form may be a part): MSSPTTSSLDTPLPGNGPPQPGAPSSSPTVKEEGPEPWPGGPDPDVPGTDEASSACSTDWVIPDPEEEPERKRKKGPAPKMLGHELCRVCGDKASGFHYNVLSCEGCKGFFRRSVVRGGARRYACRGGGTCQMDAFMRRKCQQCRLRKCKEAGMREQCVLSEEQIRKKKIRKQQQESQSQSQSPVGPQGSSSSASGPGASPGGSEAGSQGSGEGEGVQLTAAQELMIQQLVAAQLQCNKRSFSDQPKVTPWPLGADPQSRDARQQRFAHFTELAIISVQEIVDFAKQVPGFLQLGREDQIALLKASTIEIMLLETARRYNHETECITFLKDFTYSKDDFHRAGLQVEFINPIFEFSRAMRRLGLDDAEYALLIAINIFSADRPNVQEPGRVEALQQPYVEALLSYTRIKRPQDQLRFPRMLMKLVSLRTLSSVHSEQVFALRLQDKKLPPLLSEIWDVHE

The term AC50 denotes the midpoint of the concentration-response curve, whichever way the signal moves. Take `CC(C)n1c(/C=C/[C@@H](O)C[C@@H](O)CC(=O)O)c(-c2ccc(F)cc2)c2ccccc21`: the AC50 in assay [1] is 51.7 µM (active); in [6] it was 5.07 µM (active); in assay [7], 43.3 µM (active). Further, the result in assay [2], in assay [3], in [4], in assay [5], in assay [7] and in [8] was inactive. The result in assay [9] was inactive.
On to `Cc1cc(C)c(S(=O)(=O)O)cc1N=Nc1cc(S(=O)(=O)O)c2ccccc2c1O`, for which the AC50 in [1] was 42.4 µM (active). For the same molecule, the call in assay [10], in [3], in [4], in assay [6], in [11] and in assay [12] was inactive. The outcome in assay [13] was inactive.
Turning to `CCOC(=O)CC(=O)OCC`, the molecule was classed as inactive in [14], in assay [2], in assay [3], in assay [15], in assay [11] and in [12]. Also, the outcome in [8] and in [9] was inactive.
As to `COC(=O)c1ccccc1`, the result in assay [1], in [2], in [3], in [4], in assay [16] and in [17] was inactive. Further, the outcome in assay [18], in assay [5], in [15], in assay [11], in assay [19] and in assay [12] was inactive. Further, the molecule was classed as inactive in assay [7].
Take `Cc1cccnc1`: the call in assay [1], in assay [10], in [2], in assay [3], in assay [20] and in assay [4] was inactive. Further, the outcome in assay [17], in [6], in assay [15], in assay [19], in [12] and in [8] was inactive. Besides, the result in [9] was inactive.
Turning to `C[C@H]1C[C@H]2[C@@H]3CCC4=CC(=O)C=C[C@]4(C)[C@@]3(F)[C@@H](O)C[C@]2(C)[C@@]1(O)C(=O)CO`, in [1], the AC50 was 44.6 µM (active). In addition, the result in assay [2], in assay [18], in [5], in assay [12], in [7] and in [8] was inactive. Moreover, the result in [9] was inactive.
